Source: PubChem (National Center for Advancing Translational Sciences (NCATS))
TDP-43 tox inh = qHTS of TDP-43 Inhibitors: NCGC Sytravon Library Screen | yeast TDP-43 toxicity rescue, BacTiter-Glo growth, 24 h | Potency, µM (titrated, usually from 46.1 µM), most hits filed as activators | actives 0.45% (n = 45,000) | AID 1347073, 2019; active means well fitted activation curve with a large enough effect; further: 0% is about no effect; nearly all actives have a fitted effect of over 55% in size
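TDP-43-expressing yeast, pregrown in raffinose, seeded at OD600 0.02 in galactose medium with compound for 24 hr at 30 deg C. Growth read by BacTiter-Glo luminescence, so rescue of toxicity appears as activation.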
* = called active by the depositor. Only a selection was taken, and hits are over-represented in it overall. Potency means the concentration at half of the fitted maximal effect.

What do the screens show for `CCc1ccccc1NC(=O)Cn1nnc(-c2nc(-c3ccncc3)no2)c1N`?
TDP-43 tox inh: inactive

What do the screens show for `CCc1cccc(CC)c1N(COC)C(=O)Cn1c(C)nc2ccccc21`?
TDP-43 tox inh: inactive

How did CC1CC1C(=O)Nc1nc(-c2cccs2)c(-c2cccs2)s1 (centres undefined) do in these assays?
TDP-43 tox inh: 11µM*

Results for Cc1ccccc1CNC(=O)C1CCN(c2nnc(-n3c(C)ccc3C)s2)CC1 ?
TDP-43 tox inh: inactive

What do the screens show for `CC(=O)NCc1ccc(C(=O)CN2C(=O)NC3(CCCCC3C)C2=O)s1` (centres undefined)?
TDP-43 tox inh: inactive

How did Cc1cccc(C)c1OCCOC(=O)c1n[nH]c2ccccc12 do in these assays?
TDP-43 tox inh: 14µM*

How did COc1cc(/C=N/NC(=O)CN2CCOCC2)ccc1OCc1ccccc1 do in these assays?
TDP-43 tox inh: inactive

What do the screens show for `CN=c1scc(-c2ccccc2F)n1/N=C/c1ccc[nH]1`?
TDP-43 tox inh: inactive

Results for Cc1ccc(-c2nnc3c4ccccc4c(C)nn23)cc1NC(=O)c1ccccc1 ?
TDP-43 tox inh: inactive

How did COc1ccc2c(c1)Cc1sc(NC(=O)c3ccc(Cl)cc3)nc1-2 do in these assays?
TDP-43 tox inh: inactive

What do the screens show for `CN1CCN(S(=O)(=O)c2ccc(Sc3nnnn3-c3ccccc3)c([N+](=O)[O-])c2)CC1`?
TDP-43 tox inh: inactive

How did O=C(CCCn1c(=O)c2cccn2c2ccccc21)Nc1cccc(Cl)c1 do in these assays?
TDP-43 tox inh: inactive

Results for CCOC(=O)c1ccc(N2C(=O)CC(N3CCN(Cc4ccccc4)CC3)C2=O)cc1 (centres undefined) ?
TDP-43 tox inh: inactive

Results for COc1cc(/C=C/C(=O)c2ccc3c(c2)OCCO3)cc(Br)c1OCC(=O)N(C)C ?
TDP-43 tox inh: 16µM*

How did COc1ccc(-c2nnc3c4ccccc4c(-c4ccccc4)nn23)cc1 do in these assays?
TDP-43 tox inh: inactive

How did COc1cccc2cc(C(=O)OCC(=O)NC3CCCC(C)C3C)c(=O)oc12 (centres undefined) do in these assays?
TDP-43 tox inh: inactive

What do the screens show for `C/C(=N/NS(=O)(=O)c1ccc(C)cc1)[C@H]1C[C@@H]1c1ccccc1`?
TDP-43 tox inh: inactive

What do the screens show for `O=C(O)c1nn(CCOc2cccc(Br)c2)c(=O)c2ccccc12`?
TDP-43 tox inh: 18µM*

Results for Cc1ccc2nc(Nc3ccc(Br)cc3)nc(-c3ccccc3)c2c1 ?
TDP-43 tox inh: inactive

What do the screens show for `Cc1ccc(-c2csc3ncnc(NS(=O)(=O)c4ccc(Cl)cc4)c23)cc1`?
TDP-43 tox inh: inactive

Results for Cc1cc2oc(C(=O)N(Cc3ccc(N(C)C)cc3)Cc3ccco3)c(C)c2cc1Cl ?
TDP-43 tox inh: inactive

How did CCOC(=O)COc1ccccc1/C=N/O do in these assays?
TDP-43 tox inh: inactive

What do the screens show for `Cc1ccc(OCC(=O)O/N=C(\N)c2cccc([N+](=O)[O-])c2)cc1C`?
TDP-43 tox inh: inactive

What do the screens show for `CCCS(=O)(=O)c1nc(S(=O)(=O)c2ccc(C)cc2)c(NCc2ccccc2Cl)s1`?
TDP-43 tox inh: inactive

How did Nc1c(C(=O)Nc2ccccc2)nnn1Cc1ccc(F)cc1Cl do in these assays?
TDP-43 tox inh: inactive

What do the screens show for `COc1ccc(OC)c(CNC(=O)C(C)n2c(C)c3cnn(-c4ccccc4)c(=O)c3c2C)c1` (centres undefined)?
TDP-43 tox inh: inactive

What do the screens show for `CC1=C(C(=O)N2CCN(c3ccc(Cl)cc3)CC2)C2(CCC(C)CC2)OC1=O` (centres undefined)?
TDP-43 tox inh: inactive

How did CNc1cncc(-c2ccc(OC)c(OC)c2)n1 do in these assays?
TDP-43 tox inh: 11µM*

Results for CC(C)Cc1nnc(NC(=O)c2cc3c(s2)CCC3)s1 ?
TDP-43 tox inh: inactive

Results for O=C(Cc1ccccc1F)NCC(=O)Nc1ccccc1Br ?
TDP-43 tox inh: inactive

Results for O=C(CCn1c(=O)c2sccc2n(Cc2ccccc2F)c1=O)NCc1ccc2c(c1)OCO2 ?
TDP-43 tox inh: inactive

What do the screens show for `CC(=O)Nc1sc(NC(=O)c2ccco2)nc1-c1cccs1`?
TDP-43 tox inh: inactive

What do the screens show for `COc1cc(OC)cc(C(=O)OCc2ccc([N+](=O)[O-])cc2)c1`?
TDP-43 tox inh: inactive

How did Cc1ccccc1NC(=O)c1c(NC(=O)Cc2ccccc2)sc2c1CCC2 do in these assays?
TDP-43 tox inh: inactive

What do the screens show for `N/C(=N\OC(=O)CC1CCCCC1)c1ccc([N+](=O)[O-])cc1`?
TDP-43 tox inh: 18µM*

Results for O=[N+]([O-])c1ccc(-c2nc(-c3cccs3)c(-c3cccs3)[nH]2)cc1 ?
TDP-43 tox inh: 3.2µM*

How did Nn1c(SCc2cccc(Oc3ccccc3)c2)nnc1C(F)(F)F do in these assays?
TDP-43 tox inh: 13µM*

Results for O=C(NCCC1=CCCCC1)c1ccc2c(c1)N(Cc1ccc(F)cc1)C(=O)c1ccccc1S2(=O)=O ?
TDP-43 tox inh: inactive

Results for Cc1cccc(NC(=O)C2CCN(c3nnc(-n4c(C)ccc4C)s3)CC2)c1C ?
TDP-43 tox inh: inactive

How did CC(=O)c1ccc(NC(=O)CSc2nnc(-c3ccco3)o2)cc1 do in these assays?
TDP-43 tox inh: inactive

What do the screens show for `COc1cc(/C=C/C(=O)OC(C)C(=O)Nc2ccc(Cl)cn2)ccc1OC(F)F` (centres undefined)?
TDP-43 tox inh: inactive

Results for CCOC(=O)C1CCN(C(=O)CNC(=O)c2nn(-c3ccc(OC)c(OC)c3)c(=O)c3ccccc23)CC1 ?
TDP-43 tox inh: inactive

Results for CN(C(=O)c1cccc(COc2ccc(Cl)cc2Cl)c1)c1ccccc1 ?
TDP-43 tox inh: inactive

What do the screens show for `COC(=O)c1cc2oc3ccccc3c2n1Cc1c(C)cc(C)cc1C`?
TDP-43 tox inh: inactive

What do the screens show for `O=C(NCC1CCN(C(=O)c2cccc([N+](=O)[O-])c2)CC1)c1cccc([N+](=O)[O-])c1`?
TDP-43 tox inh: inactive

Results for CCOc1ccc(OCC)c(Nc2nc3ccc(Cl)cc3n3cnnc23)c1 ?
TDP-43 tox inh: inactive

Results for Cc1ccc(C)c(CN2C(=O)c3ccccc3S(=O)(=O)c3ccc(C(=O)N4CCN(c5ccccn5)CC4)cc32)c1 ?
TDP-43 tox inh: inactive

Results for CC1CN(C(=O)CS(=O)(=O)Cc2ccccc2)CC(C)O1 (centres undefined) ?
TDP-43 tox inh: inactive

Results for COc1ccc(C(=O)N2c3ccc(C)cc3C(C)(c3ccccc3)CC2(C)C)cc1 (centres undefined) ?
TDP-43 tox inh: inactive

Results for COc1ccc(OC)c(NC(=O)C2Cc3ccccc3CN2S(=O)(=O)c2ccc(F)cc2)c1 (centres undefined) ?
TDP-43 tox inh: inactive

What do the screens show for `CCc1ccc(NC(=O)CN2C(=O)C(c3ccc(F)cc3)=NC2(C)C)cc1`?
TDP-43 tox inh: inactive

How did OC(CNc1ncnc2sccc12)c1ccccc1 (centres undefined) do in these assays?
TDP-43 tox inh: inactive

Results for O=C(Nc1nccs1)c1cc2c(s1)CCCCC2 ?
TDP-43 tox inh: 7.1µM*

Results for Cc1ccc(-c2csc3nc[nH]c(=S)c23)cc1 ?
TDP-43 tox inh: 14µM*

Results for Cc1ccc(-c2nc(NC(=O)CSc3nc(C)nc4sc5c(c34)CCCC5)ns2)cc1 ?
TDP-43 tox inh: inactive

What do the screens show for `COc1ccccc1C(=O)Nc1ccc2nc(N3CCC(C)CC3)cc(C)c2c1`?
TDP-43 tox inh: inactive

What do the screens show for `O=C(/C=C/c1ccncc1)c1ccc2c(c1)OCCO2`?
TDP-43 tox inh: inactive

How did CCCSc1ncc(Cl)c(C(=O)Nc2sc(C(C)=O)c(C)c2C(=O)OCC)n1 do in these assays?
TDP-43 tox inh: inactive

Results for CCOC(=O)c1oc2c(c1C)-c1nn(Cc3ccccc3Cl)cc1CC2 ?
TDP-43 tox inh: inactive

What do the screens show for `O/N=C/c1ccc(OCc2ccccc2)c(Br)c1`?
TDP-43 tox inh: 11µM*
